Assay results reported in the supplement of paper PMC10849652.
Of roughly 7,900 targets only a part is listed; those with a hit were picked by preference. About 0.6% of all pairs of compound and target were hits. Values without a mark were called inactive.

compound: c1cn2cc(-c3ccc4cn[nH]c4c3)nc(Nc3ccc(N4CCOCC4)cc3)c2n1 [entospletinib]; test: log2 fold change, soluble protein after heating vs DMSO (PISA); higher = thermal stabilisation; K562 cells, 10 uM, 30 min; active = over 0.2 and 3.5 SD of the protein, either way, in both replicates (recomputed)
Method in brief: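 Aliquots of K562 cells (2×10^6 cells/mL) treated with 10 μM compound for 30 min were heated for 3 min over 48°C-58°C. After pooling and extraction in PBS with 0.5% NP-40 at 4°C, soluble protein from a 21,000xg, 90 min spin was quantified by TMTpro 16plex LC-MS/MS with channel sums equalised. Thermal stability is expressed against control samples, from duplicates, as a log2 fold change.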

Chain of UniProt Q15014 (Q15014 whole entry, looked up): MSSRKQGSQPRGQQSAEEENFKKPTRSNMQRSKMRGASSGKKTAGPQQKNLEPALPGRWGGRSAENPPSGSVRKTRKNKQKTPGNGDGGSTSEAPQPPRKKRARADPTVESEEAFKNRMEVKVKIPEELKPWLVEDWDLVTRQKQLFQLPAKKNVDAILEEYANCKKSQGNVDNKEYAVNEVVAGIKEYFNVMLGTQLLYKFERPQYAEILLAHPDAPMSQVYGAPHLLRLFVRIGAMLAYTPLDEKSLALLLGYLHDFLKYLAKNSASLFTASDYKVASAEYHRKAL
Chain of UniProt Q13952 (Q13952 whole entry, looked up): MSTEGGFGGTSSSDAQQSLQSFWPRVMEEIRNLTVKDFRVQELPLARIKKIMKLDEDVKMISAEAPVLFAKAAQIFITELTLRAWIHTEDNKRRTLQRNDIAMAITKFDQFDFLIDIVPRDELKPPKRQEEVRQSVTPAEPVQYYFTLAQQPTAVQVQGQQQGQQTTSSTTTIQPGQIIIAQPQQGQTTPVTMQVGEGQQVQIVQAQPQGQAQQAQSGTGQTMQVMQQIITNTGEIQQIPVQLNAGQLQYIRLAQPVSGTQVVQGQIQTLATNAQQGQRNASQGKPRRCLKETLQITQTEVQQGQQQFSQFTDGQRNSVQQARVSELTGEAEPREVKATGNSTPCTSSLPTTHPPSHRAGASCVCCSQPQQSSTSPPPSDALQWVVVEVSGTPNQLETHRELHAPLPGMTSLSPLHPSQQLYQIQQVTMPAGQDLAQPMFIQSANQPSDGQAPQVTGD
Chain of MTHFD1, A0A384N5Y3 (A0A384N5Y3 whole entry, looked up): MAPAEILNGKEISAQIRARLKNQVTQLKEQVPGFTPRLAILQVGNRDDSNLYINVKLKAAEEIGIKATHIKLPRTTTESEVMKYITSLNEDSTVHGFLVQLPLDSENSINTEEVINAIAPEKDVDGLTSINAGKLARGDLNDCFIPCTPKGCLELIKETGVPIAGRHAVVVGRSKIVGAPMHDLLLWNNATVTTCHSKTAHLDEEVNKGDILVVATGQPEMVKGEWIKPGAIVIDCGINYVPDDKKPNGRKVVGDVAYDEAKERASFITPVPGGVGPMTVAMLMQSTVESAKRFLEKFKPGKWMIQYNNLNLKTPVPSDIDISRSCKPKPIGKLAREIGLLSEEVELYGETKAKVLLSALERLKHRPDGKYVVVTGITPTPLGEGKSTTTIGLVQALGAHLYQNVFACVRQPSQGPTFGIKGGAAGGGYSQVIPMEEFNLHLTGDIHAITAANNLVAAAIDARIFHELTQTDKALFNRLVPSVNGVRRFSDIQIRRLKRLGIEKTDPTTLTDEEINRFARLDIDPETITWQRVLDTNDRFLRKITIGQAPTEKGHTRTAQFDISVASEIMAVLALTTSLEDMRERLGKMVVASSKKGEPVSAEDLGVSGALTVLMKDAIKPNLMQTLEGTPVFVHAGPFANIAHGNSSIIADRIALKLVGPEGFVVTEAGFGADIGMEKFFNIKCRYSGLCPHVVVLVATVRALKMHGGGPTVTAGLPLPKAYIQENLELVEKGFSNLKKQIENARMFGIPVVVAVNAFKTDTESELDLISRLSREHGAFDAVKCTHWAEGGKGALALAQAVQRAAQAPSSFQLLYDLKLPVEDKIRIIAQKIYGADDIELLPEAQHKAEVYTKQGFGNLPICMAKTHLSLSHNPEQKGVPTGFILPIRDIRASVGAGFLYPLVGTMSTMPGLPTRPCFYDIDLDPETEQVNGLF
Chain of UniProt Q9NXX6 (Q9NXX6 whole entry, looked up): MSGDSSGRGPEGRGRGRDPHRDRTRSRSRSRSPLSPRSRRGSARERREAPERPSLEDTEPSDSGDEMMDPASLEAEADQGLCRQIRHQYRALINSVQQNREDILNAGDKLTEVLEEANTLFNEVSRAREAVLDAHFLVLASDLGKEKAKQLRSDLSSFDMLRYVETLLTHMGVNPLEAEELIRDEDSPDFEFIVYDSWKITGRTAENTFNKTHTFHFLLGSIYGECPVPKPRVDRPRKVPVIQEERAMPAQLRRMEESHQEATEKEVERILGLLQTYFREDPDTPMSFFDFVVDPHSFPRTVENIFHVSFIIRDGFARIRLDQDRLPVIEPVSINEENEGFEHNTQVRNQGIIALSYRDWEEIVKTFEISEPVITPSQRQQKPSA
Chain of UniProt Q8N543 (Q8N543 whole entry, looked up): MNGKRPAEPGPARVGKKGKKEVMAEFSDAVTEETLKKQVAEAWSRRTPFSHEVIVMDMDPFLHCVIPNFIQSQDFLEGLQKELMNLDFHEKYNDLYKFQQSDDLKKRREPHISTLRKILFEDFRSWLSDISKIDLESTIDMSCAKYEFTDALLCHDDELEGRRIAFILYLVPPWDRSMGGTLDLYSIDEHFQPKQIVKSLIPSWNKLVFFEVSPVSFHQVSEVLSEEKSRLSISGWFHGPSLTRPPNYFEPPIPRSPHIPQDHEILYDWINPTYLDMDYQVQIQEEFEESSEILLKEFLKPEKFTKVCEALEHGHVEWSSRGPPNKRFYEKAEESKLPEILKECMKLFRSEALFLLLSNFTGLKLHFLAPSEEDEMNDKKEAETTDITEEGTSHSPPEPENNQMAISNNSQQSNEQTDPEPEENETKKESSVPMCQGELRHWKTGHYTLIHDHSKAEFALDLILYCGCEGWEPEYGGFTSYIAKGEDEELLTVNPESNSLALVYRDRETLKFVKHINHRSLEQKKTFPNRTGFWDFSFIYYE
Chain of UniProt Q9BRA0 (Q9BRA0 whole entry, looked up): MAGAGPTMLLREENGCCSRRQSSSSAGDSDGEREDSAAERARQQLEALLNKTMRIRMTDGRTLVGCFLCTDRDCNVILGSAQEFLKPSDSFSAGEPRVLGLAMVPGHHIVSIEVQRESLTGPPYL
Chain of UniProt P49321 (P49321 whole entry, looked up): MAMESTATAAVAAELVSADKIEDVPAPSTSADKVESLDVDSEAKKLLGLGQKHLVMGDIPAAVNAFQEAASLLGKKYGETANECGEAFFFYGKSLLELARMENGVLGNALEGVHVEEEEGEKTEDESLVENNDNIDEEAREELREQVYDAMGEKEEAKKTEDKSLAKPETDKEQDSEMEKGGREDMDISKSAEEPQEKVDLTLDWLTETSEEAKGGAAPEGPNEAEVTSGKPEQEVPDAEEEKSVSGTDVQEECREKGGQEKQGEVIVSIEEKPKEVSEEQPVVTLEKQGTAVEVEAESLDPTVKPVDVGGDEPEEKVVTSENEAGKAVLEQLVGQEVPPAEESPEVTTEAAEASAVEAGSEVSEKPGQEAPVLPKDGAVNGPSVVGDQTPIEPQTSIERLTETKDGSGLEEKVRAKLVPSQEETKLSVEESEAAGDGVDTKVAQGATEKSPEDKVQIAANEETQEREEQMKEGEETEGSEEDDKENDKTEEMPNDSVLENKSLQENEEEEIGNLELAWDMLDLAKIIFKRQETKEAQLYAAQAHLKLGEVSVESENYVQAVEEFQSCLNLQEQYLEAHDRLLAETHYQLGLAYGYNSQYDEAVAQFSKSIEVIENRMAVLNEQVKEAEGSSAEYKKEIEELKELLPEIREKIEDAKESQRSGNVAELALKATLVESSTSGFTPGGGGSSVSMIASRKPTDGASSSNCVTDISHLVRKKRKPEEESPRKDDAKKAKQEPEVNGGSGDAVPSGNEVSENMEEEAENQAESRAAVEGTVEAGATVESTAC
Chain of UniProt Q96D46 (Q96D46 whole entry, looked up): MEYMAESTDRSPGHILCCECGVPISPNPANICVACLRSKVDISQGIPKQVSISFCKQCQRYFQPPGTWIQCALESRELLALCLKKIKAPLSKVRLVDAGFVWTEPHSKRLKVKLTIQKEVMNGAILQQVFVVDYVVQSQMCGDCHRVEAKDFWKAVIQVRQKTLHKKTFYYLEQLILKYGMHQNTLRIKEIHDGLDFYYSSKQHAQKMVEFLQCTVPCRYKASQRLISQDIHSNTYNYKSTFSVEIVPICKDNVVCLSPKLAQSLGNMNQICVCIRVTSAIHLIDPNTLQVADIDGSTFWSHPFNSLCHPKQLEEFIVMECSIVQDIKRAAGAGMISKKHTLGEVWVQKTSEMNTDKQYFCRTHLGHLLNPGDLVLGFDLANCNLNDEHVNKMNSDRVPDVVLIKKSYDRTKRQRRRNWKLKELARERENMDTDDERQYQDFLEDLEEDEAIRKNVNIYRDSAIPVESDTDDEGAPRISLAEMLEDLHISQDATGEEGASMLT
Chain of UniProt P00846 (P00846 whole entry, looked up): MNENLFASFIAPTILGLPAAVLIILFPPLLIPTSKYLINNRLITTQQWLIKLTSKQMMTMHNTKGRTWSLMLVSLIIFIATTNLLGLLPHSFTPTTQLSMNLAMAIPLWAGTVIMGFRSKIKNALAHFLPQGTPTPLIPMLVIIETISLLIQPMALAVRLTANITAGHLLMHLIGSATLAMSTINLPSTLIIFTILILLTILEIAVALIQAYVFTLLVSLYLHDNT
Chain of UniProt Q14978 (Q14978 whole entry, looked up): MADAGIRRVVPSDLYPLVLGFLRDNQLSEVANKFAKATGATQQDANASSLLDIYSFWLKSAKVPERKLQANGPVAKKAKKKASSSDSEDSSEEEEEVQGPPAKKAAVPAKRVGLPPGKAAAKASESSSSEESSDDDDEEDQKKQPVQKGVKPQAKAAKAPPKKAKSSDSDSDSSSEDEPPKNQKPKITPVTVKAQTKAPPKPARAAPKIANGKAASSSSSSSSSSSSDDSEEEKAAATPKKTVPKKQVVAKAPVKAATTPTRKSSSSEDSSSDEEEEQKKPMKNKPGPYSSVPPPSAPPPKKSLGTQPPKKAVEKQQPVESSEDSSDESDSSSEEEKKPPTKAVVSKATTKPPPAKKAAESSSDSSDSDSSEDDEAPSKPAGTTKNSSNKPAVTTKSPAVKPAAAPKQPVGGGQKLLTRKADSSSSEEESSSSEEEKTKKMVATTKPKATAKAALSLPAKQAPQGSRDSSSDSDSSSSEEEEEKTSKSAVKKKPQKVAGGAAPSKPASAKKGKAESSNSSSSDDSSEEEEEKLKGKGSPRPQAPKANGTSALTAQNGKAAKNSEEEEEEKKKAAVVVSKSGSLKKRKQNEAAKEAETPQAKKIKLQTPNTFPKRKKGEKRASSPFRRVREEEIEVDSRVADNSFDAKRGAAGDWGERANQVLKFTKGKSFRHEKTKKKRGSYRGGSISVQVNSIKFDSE

NDUFB7 (UniProt P17568) and NOP53 (UniProt Q9NZM5) are within 0.2 log units of each other in log2 fold change: -0.074 for the first, -0.001 for the second.

NME1 isoform 2 (UniProt P15531) and MORF4L2 (UniProt Q15014) are within 0.2 log units of each other in log2 fold change: 0.031 for the first, -0.038 for the second.

PAAF1 (UniProt Q9BRP4) and MRPS35 (UniProt P82673) are within 0.2 log units of each other in log2 fold change: -0.023 for the first, 0.036 for the second.

NFYC (UniProt Q13952) and MRPS25 (UniProt P82663) are within 0.2 log units of each other in log2 fold change: 0.033 for the first, 0.029 for the second.

MRPS16 (UniProt Q9Y3D3) and MRPS18B (UniProt Q9Y676) are within 0.2 log units of each other in log2 fold change: 0.051 for the first, 0.028 for the second.

NA, A0A0B4J2A0 and MT-ATP6 (UniProt P00846) are within 0.2 log units of each other in log2 fold change: 0.021 for the first, 0.029 for the second.

NUDT21 (UniProt O43809) and ORC3 (UniProt Q9UBD5) are within 0.2 log units of each other in log2 fold change: 0.016 for the first, -0.144 for the second.

NDUFS4 (UniProt O43181) and NFX1 (UniProt Q12986) are within 0.2 log units of each other in log2 fold change: 0.069 for the first, 0.095 for the second.

NDUFS8 (UniProt O00217) and NFATC2IP (UniProt Q8NCF5) are within 0.2 log units of each other in log2 fold change: -0.012 for the first, -0.054 for the second.

NSMCE4A (UniProt Q9NXX6) and MRPL46 (UniProt Q9H2W6) are within 0.2 log units of each other in log2 fold change: -0.048 for the first, 0.025 for the second.

NR2C2 isoform 2 (UniProt P49116) and MUL1 (UniProt Q969V5) are within 0.2 log units of each other in log2 fold change: 0.019 for the first, -0.005 for the second.

OGFOD1 (UniProt Q8N543) and NOLC1 isoform 2 (UniProt Q14978) are within 0.2 log units of each other in log2 fold change: 0.018 for the first, 0.062 for the second.

NAP1L1 (UniProt B7Z9C2) and NMD3 (UniProt Q96D46) are within 0.2 log units of each other in log2 fold change: -0.081 for the first, -0.001 for the second.

NOP56 (UniProt O00567) and NASP (UniProt P49321) are within 0.2 log units of each other in log2 fold change: -0.012 for the first, -0.007 for the second.

MTHFD1, A0A384N5Y3 and NQO1 (UniProt P15559) are within 0.2 log units of each other in log2 fold change: 0.051 for the first, -0.101 for the second.

Compared with NUP210 (UniProt Q8TEM1), MRPS12 (UniProt O15235) is higher in log2 fold change: -0.125 for the first, 0.15 for the second.

NDUFA4 (UniProt O00483) and NAA38 isoform 2 (UniProt Q9BRA0) are within 0.2 log units of each other in log2 fold change: 0.025 for the first, 0.13 for the second.
